From PubChem BioAssay AID828 (The Scripps Research Institute Molecular Screening Center, 2007) come the findings set out here.

Each structure is given as a SMILES string. In all, about 140,000 compounds went through this assay and about 550 (0.39%) were called active. The entries come from a sample that favours actives as a whole. A number with no mark means an inactive call. No stated cut-off is given here; in the data, active means inhibition above about 27%; inactive means the rest.

The target in this assay is Galanin receptor type 2 (Homo sapiens) (UniProt O43603). In words: GALR2 antagonists in receptor-expressing cells, primary screen (AID 828).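 Further: cells stimulated with galanin 1-16 at roughly its EC80; 0% = agonist challenge control and 100% = basal control without agonist.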 The following applies: antagonist mode, at 4 µM, stronger effect = higher value.
Galanin receptor type 2 (Homo sapiens), sequence (O43603 whole entry, looked up): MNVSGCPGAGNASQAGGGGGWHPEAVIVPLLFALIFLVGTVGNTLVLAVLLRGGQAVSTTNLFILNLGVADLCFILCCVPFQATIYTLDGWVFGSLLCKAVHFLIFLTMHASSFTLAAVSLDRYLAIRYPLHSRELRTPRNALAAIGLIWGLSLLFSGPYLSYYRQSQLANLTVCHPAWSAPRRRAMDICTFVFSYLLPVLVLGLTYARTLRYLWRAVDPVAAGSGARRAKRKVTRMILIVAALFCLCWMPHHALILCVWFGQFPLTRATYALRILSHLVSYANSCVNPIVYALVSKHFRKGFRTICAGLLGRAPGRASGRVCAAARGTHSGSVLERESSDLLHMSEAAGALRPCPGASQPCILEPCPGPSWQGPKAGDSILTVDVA
Turning to `N=C1C(=O)OCC1c1ccccc1NC(=O)CN1CCCCC1` (stereo not drawn), the inhibition is 0.12%.

Turning to `O=C1C2C3C=CC(C4CC34)C2C(=O)N1c1nccs1` (stereo not drawn), the inhibition was -7.75%.

Regarding `c1ccc(-c2cc3c(NCC4COc5ccccc5O4)ncnc3s2)cc1` (stereo not drawn), the inhibition was -0.87%.

Regarding `O=C(Oc1cccc(N2C(=O)C3C4c5ccccc5C(c5ccccc54)C3C2=O)c1)c1ccco1` (stereo not drawn), the inhibition was 1.71%.

Regarding `CC(Cc1cccs1)NC(=O)c1cccc(Cl)c1` (stereo not drawn), the inhibition was 3.36%.

Take `CC1=C/C(=N\OS(=O)(=O)c2ccccc2)C=CC1=O`: the inhibition was 53.5% (active).

Take `Cc1ccc(NN=C2C(=O)OC(C)(C)OC2=O)c(C)c1`: the inhibition was 4.74%.

As for `CCOC(=O)Cc1csc(NC(=O)CSc2ccc(Br)cc2)n1`, the inhibition was 6.81%.

Turning to `CNC(=O)c1ccsc1NC(=O)c1ccc(S(=O)(=O)N2CCOCC2)cc1`, the inhibition is -4.99%.

On to `CCCSc1nc2[nH]ncc2c(=O)[nH]1`, for which the inhibition was -7.72%.

Turning to `Cc1ccc(S(=O)(=O)/N=S(\C)C(C)C)cc1` (stereo not drawn), the inhibition was 0.24%.

Consider `Cc1ccc(S(=O)(=O)c2ccc(Oc3ccccc3)cc2)cc1`, for which the inhibition is -10.2%.

As for `COc1ccc(C2NC(=S)NC3=C2CCc2ccccc23)cc1OC` (stereo not drawn), the inhibition is -4.17%.

As for `Cc1ccc2nc(-c3cccnc3)c(NC3CCCC3)n2c1`, the inhibition is 21.2%.

With `CCCC/C(C)=N/NC(=O)NC1CCCCC1`, the inhibition was 1.57%.

For the compound `O=C(COc1ccccc1F)NNC(=O)c1ccc(N2CCCCC2)c([N+](=O)[O-])c1`, the inhibition is -5.34%.

Turning to `C/C(=N\Nc1ccc([N+](=O)[O-])cc1)c1ccc(-n2nncc2C(C)(C)C)cc1`, the inhibition was -1.64%.

Consider `CC1CCCN(S(=O)(=O)c2ccc(N(C(=O)c3cnccn3)C(C(=O)NC3CCCCC3)c3cccs3)cc2)C1` (stereo not drawn), for which the inhibition is 8.87%.

For `Cc1cc(C)c(C#N)c(SCC(=O)NN2CC(=O)N(c3ccccc3F)CC2=O)n1`, the inhibition is 12.2%.

For the compound `Cc1ccc(CC2S/C(=C(/C#N)C(=O)N3CCOCC3)N(c3ccccc3)C2=O)cc1` (stereo not drawn), the inhibition is -9.98%.

As for `c1ccc(-c2nnc(SCc3nc4ccccc4[nH]3)o2)cc1`, the inhibition was 27.2% (active).

As to `CCN1CN(Cc2ccccc2)CNC1=S`, the inhibition was 3.98%.

Regarding `Cc1nnnn1/C(=C\c1ccccc1)C(=O)OCC(=O)N1CC2(C)CC1CC(C)(C)C2` (stereo not drawn), the inhibition is 27.3% (active).

For `O=C(CCc1[nH]c2ccccc2c1Sc1ccccc1)N(CCO)CCO`, the inhibition is -2.04%.

For the compound `CC(=O)Nc1cc(C(=O)O)ccc1S(=O)(=O)c1ccc(Cl)cc1`, the inhibition is 4.42%.

As to `Cc1ccc(OCC(=O)OC(C)CN(C)Cc2ccccc2)cc1` (stereo not drawn), the inhibition was -4.66%.

`COC(=O)C(NC(=O)c1ccc(OC)cc1)(Nc1ncc(S(=O)(=O)c2ccc([N+](=O)[O-])cc2)s1)C(F)(F)F` (stereo not drawn): the inhibition is -4.68%.

For `COc1ccc(NC(=O)/C(Cl)=C(/Cl)S(=O)Cc2ccc(C)cc2)cn1` (stereo not drawn), the inhibition is 105% (active).

As for `COC(=O)COc1ccc2oc(=O)cc(C)c2c1`, the inhibition is 4.15%.

For `CC(C)(C)N(Cc1ccccc1)C(=O)COC(=O)CCc1c[nH]c2ccccc12`, the inhibition is 1.11%.

Take `CC(C)COP(=O)(c1ccc(N(C)C)cc1)C(Nc1ccccc1)c1cccnc1` (stereo not drawn): the inhibition is 3.84%.

Regarding `CCCNC(=O)c1ccc(Cl)c(Cl)c1`, the inhibition is 10.1%.

For the compound `CCOC(=O)c1cc2c(=O)n3ccccc3nc2n(CC(C)C)c1=NC(=O)c1c(-c2c(F)cccc2Cl)noc1C`, the inhibition is -2.98%.

Consider `CC(=O)COc1ccc2c(-c3ccccc3)cc(=O)oc2c1`, for which the inhibition is -10.7%.

Consider `CC(=O)NC1C(Oc2ccc(C)cc2)OC2COC(c3ccco3)OC2C1O` (stereo not drawn), for which the inhibition was 11.3%.

In the case of `CCc1cccc(C)c1NC(=O)COC(=O)Cc1ccsc1`, the inhibition is 5.66%.

With `CC(C)(C)NCCCOc1ccc(Cl)cc1C(C)(C)C`, the inhibition was -7.15%.

For `Fc1ccc2[nH]c3c(N4CCSCC4)ncnc3c2c1`, the inhibition is 22.8%.

For the compound `CCC(CC)c1nnc(NC(=O)/C=C/c2ccco2)s1`, the inhibition is 8.13%.

Turning to `CCCN(CCC)c1c([N+](=O)[O-])c(=O)oc2ccccc12`, the inhibition is 7.9%.

As for `CC1CN(C(=S)SCC(=O)c2ccccc2)CC(C)O1` (stereo not drawn), the inhibition is -1.6%.

`C=CCNC(=O)COC(=O)c1ccccc1C(=O)N(C)C1CCCCC1`: the inhibition is -14.8%.

Take `Cn1c(-c2ccco2)nc2cc3ccccc3cc21`: the inhibition is 29.7% (active).

With `Cc1ccc(-c2nc(-c3cccnc3)sc2CC(=O)Nc2ccc(C)c(Cl)c2)cc1`, the inhibition was 8.6%.

`COc1ccc(C(=O)Nc2sc(C)c(C)c2CN2CCOCC2)cc1`: the inhibition was 3.47%.

As for `Cc1ccc(C(=O)N2CC(=O)Nc3ccccc32)o1`, the inhibition is -5.68%.

Consider `Cc1ccc(/C(N)=N/OC(=O)COc2ccc(Cl)c(C)c2)cc1`, for which the inhibition is 7.55%.

For `O=C(Nn1c(SCc2ccc([N+](=O)[O-])cc2)nc2ccccc2c1=O)c1ccc(F)cc1`, the inhibition was -6.11%.

Turning to `CNC(=O)/C(C#N)=C/c1c(F)cccc1Cl`, the inhibition is 20.6%.

With `COc1ccc(NC(=S)NCC2CCN(c3ccc(OC)cc3)C2)cc1` (stereo not drawn), the inhibition was -2.41%.

On to `CC1CCc2sc(C(=O)N/N=C/C3CCCCC3)cc2C1` (stereo not drawn), for which the inhibition is -7.82%.

As for `c1ccc2[nH]c(-c3nc4ccccc4[nH]3)nc2c1`, the inhibition was 35.5% (active).

For `COc1ccc(Nc2nc(NCc3ccco3)nc(N/N=C/c3ccccc3Cl)n2)cc1`, the inhibition was -5.3%.

Regarding `COc1ccc(/C=C(\C#N)C(=O)NCCCn2ccnc2)cc1`, the inhibition was 8.04%.

Take `Cc1cc(C)c[n+](-c2nc3ccccc3nc2[N-]S(=O)(=O)c2cccs2)c1`: the inhibition is -5.36%.

As for `COc1ccc(C)cc1S(=O)(=O)N(CC(=O)Nc1cccc([N+](=O)[O-])c1)c1ccc(C)cc1`, the inhibition is -2.05%.

For `COCC(C)NC(=O)c1ccc(-n2nc(C(F)(F)F)cc2-c2cccs2)cc1` (stereo not drawn), the inhibition was -1.6%.

In the case of `COc1ccc(/C=C2/C(=O)OCc3cc(OC)c(OC)cc32)c(OC)c1`, the inhibition is 2.64%.

By inhibition is commonly meant the change of the read-out against control, counted positive when it falls.
